Potency and outcome data for 7 molecules are collected here from PubChem BioAssay (Tox21).

Experiment [1] in a line: qHTS assay for small molecule agonists of the p53 signaling pathway (AID 651631; calls by dose curve; also: nearly all actives have a fitted effect of over 15% in size; also: potency is read from the fitted curve at half-maximal effect). Summed up: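 Stably transfected HCT-116 cells (beta-lactamase behind p53 response elements) get compounds after a 5 h settling period; 16 h later at 37 °C, FRET substrate is loaded and fluorescence read after 2 h.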
(In general: Quantitative high-throughput screening tests each substance at several concentrations.)

Experiment [2] is described as follows: qHTS assay for small molecules that induce genotoxicity in human embryonic kidney cells expressing luciferase-tagged ATAD5 (AID 651632). Also: nearly all actives have a fitted effect of over 15% in size. Also: potency is read from the fitted curve at half-maximal effect. The gist of the method: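 Luminescent reporter readout, HEK293T ATAD5-luc line: 16 hr drug exposure (37C, 5% CO2) followed by Amplite, 30 min RT.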
Experiment [3] is described as follows: qHTS assay for small molecule agonists of the p53 signaling pathway - cell viability (AID 651633; calls by dose curve; also: nearly all actives have a fitted effect of over 30% in size; also: potency is read from the fitted curve at half-maximal effect). Summed up:
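p53RE-bla cells were treated with compound for 16 hours at 37 C. Cytotoxicity was then measured as CellTiter-Glo luminescence after 30 min at room temperature.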

The nature of experiment [4]: qHTS assay for small molecules that induce genotoxicity in human embryonic kidney cells expressing luciferase-tagged ATAD5 - cell viability (AID 651634; calls by dose curve; also: nearly all actives have a fitted effect of over 25% in size; also: potency is read from the fitted curve at half-maximal effect). Summed up:
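Viability read: CellTiter-Fluor fluorescence, 30 min at 37C. Cells: HEK293T, luciferase-tagged ATAD5. Exposure: 15.5 hr, 37C, 5% CO2, compound or DMSO vehicle.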

A short description of experiment [5]: qHTS assay for small molecule disruptors of the mitochondrial membrane potential - cell viability (AID 720634; calls by dose curve; also: nearly all actives have a fitted effect of over 20% in size; also: potency is read from the fitted curve at half-maximal effect). Summed up: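 HepG2, 1 hr compound, 37 C. ATP luminescence via CellTiter-Glo, 30 min RT, same well as m-MPI.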
Experiment [6] can be described thus: qHTS assay for small molecule disruptors of the mitochondrial membrane potential (AID 720635). Also: potency is read from the fitted curve at half-maximal effect. The gist of the method:
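HepG2 cells exposed to compound 1 hr at 37C, then Mito-MPS dye 30 min. Ratio read of aggregate (540/590 nm) versus monomer (490/535 nm) fluorescence.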

The nature of experiment [7]: qHTS assay to test for compound auto fluorescence at 590 nm (red) in HepG2 cells (AID 720674). The gist of the method:
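Seeding: 2,000 HepG2 cells/well, MEM/10% FBS, overnight 37 C. Dosing: compound vs DMSO. Incubation: 1 hr, 37 C, 5% CO2. Read: fluorescence 540 ex/590 em, Rose Bengal sodium as red reference.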

Experiment [8] can be described thus: qHTS assay to test for compound auto fluorescence at 535 nm (green) in HepG2 cells (AID 720675).
The nature of experiment [9]: qHTS assay to test for compound auto fluorescence at 590 nm (red) in HEK293 cells (AID 720679). The gist of the method:
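Intensity at 540nm excitation and 590nm emission is reported as Rose Bengal sodium-equivalent autofluorescence. Measurements followed overnight exposure (37C, 5% CO2) of HEK293 cells, 2,000 per well, to 23 nL compound.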

A short description of experiment [10]: qHTS assay to test for compound auto fluorescence at 535 nm (green) in HEK293 cells (AID 720680).
A short description of experiment [11]: qHTS assay to test for compound auto fluorescence at 460 nm (blue) in HEK293 cell free culture (AID 720681). The gist of the method:
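Compounds were added to cell-free DMEM with 10% FBS and fluorescence read directly. The blue channel used 405 nm excitation and 460 nm emission, with triamterene as the reference fluorophore.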

Experiment [12] is described as follows: qHTS assay to test for compound auto fluorescence at 535 nm (green) in HEK293 cell free culture (AID 720682). The gist of the method: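 Using fluorescein as calibrant, autofluorescence was quantified at 485/535 nm in cell-free DMEM containing 10% FBS after pintool addition of compound or vehicle.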
Experiment [13] can be described thus: qHTS assay to test for compound auto fluorescence at 590 nm (red) in HEK293 cell free culture (AID 720683). The gist of the method: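 Cell-free wells of DMEM with 10% FBS received compound, and intrinsic fluorescence was read at excitation/emission 540/590 nm. Values expressed as equivalence to Rose Bengal sodium.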
Experiment [14] is described as follows: qHTS assay to test for compound auto fluorescence at 460 nm (blue) in HepG2 cell free culture (AID 720685). The gist of the method:
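Compound (23 nL) or DMSO pinned into cell-free MEM with 10% FBS; blue fluorescence read at 405/460 nm excitation/emission, expressed as auto-fluorescence equivalency to triamterene.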

Experiment [15] can be described thus: qHTS assay to test for compound auto fluorescence at 535 nm (green) in HepG2 cell free culture (AID 720686).
In experiment [16] the target is Glucocorticoid receptor (Homo sapiens) (UniProt P04150). Description: qHTS assay to identify small molecule agonists of the glucocorticoid receptor (GR) signaling pathway (AID 720691; active = well fitted activation curve with a large enough effect in the signal ratio in the repeat runs, not every such curve was filed as active; the % refers to the signal ratio). The gist of the method: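 qHTS in GR-bla HeLa cells: 4 h settling at 37 C/5% CO2, 18 h compound incubation at 37 C, 2 h LiveBLAzer B/G FRET substrate at room temperature, fluorescence intensity measured.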
Sequence of Glucocorticoid receptor (Homo sapiens) (P04150 whole entry, looked up): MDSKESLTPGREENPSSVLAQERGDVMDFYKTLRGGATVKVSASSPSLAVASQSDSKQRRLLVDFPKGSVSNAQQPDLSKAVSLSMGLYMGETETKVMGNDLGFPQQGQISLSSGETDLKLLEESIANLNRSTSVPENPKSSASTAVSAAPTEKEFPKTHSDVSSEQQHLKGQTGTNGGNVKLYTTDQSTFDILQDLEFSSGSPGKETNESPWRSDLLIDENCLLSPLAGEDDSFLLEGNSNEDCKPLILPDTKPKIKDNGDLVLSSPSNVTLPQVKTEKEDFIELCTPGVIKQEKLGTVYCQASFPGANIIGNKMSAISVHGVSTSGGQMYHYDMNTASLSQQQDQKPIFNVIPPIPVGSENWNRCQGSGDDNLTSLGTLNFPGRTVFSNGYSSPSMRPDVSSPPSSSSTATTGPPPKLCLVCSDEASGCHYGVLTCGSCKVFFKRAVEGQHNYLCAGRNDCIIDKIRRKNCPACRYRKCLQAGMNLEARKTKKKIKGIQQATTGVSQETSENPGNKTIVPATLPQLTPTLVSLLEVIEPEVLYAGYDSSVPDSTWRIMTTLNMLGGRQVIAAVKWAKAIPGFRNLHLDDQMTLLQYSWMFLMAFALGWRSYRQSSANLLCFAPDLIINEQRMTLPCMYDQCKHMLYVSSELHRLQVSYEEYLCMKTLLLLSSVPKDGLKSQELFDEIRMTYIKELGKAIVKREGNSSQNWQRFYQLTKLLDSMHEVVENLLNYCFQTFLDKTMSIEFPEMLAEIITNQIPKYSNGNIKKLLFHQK

Experiment [17] has the same target. Description: qHTS assay to identify small molecule antagonists of the glucocorticoid receptor (GR) signaling pathway (AID 720692; active = well fitted inhibition curve with a large enough effect in the signal ratio in the repeat runs, not every such curve was filed as active; the % refers to the signal ratio). The gist of the method: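 Inhibition of glucocorticoid signalling is measured in HeLa cells with a GRE-controlled beta-lactamase reporter; cells are co-treated with compound and 5 nM dexamethasone (final) for 18 h before FRET substrate readout.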

A short description of experiment [18]: qHTS assay to test for compound auto fluorescence at 460 nm (blue) in HEK293 cells (AID 720678). Summed up: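 HEK293, 2,000 cells/well, 10% dialyzed FBS; attach 4-5 hr 37C; pin compound or DMSO; o/n 37C/5% CO2; fluorescence 405/460 nm; triamterene-equivalent units.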
The nature of experiment [19]: qHTS assay to test for compound auto fluorescence at 590 nm (red) in HepG2 cell free culture (AID 720684). Summed up:
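Compounds are added to culture medium (MEM, 10% FBS) lacking cells, then fluorescence is read at excitation 540 nm, emission 590 nm, with Rose Bengal sodium as the equivalency standard.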

A short description of experiment [20]: qHTS assay to test for compound auto fluorescence at 460 nm (blue) in HepG2 cells (AID 720687). Summed up:
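HepG2 cells in MEM with 10% FBS, attached overnight at 37 C, were exposed to compound or DMSO for 1 hr at 37 C, 5% CO2. Blue fluorescence was read at 405/460 nm, with triamterene as reference fluorophore.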

Where “and” joins values, the source holds several entries; their conditions need not be identical. Equal values may be shown once. Records with an inconclusive call do not appear. Calls of active or inactive are those of the source. Unless noted, calls follow the shape of the dose curve; as a rule, active = well fitted curve in the direction sought with a large enough effect in the repeat runs; inconclusive = weak or mixed curves; inactive = no such curve, though single readings can be large; an effect the other way counts as inactive or inconclusive.

For `OCCN1CCNCC1`, the Potency entry in experiment [1], in [2], in experiment [3], in [4], in [5] and in experiment [6] was “inactive” throughout. The Potency result in [8], in experiment [10], in [11], in [12], in experiment [14] and in experiment [15] was “inactive” throughout. Besides, the Potency entry in [16] and in experiment [17] was “inactive” throughout. Also, the outcome in experiment [7], in [9] and in [13] was inactive.

On to `Nc1cc(Cl)c(-c2cc(Cl)c(N)cc2Cl)cc1Cl`, for which the Potency in [1] is 68.5 µM (active) and 68.6 µM (active); in experiment [2] it was 13.7 µM (active); in experiment [3] it was 61.1 µM (active) and 54.5 µM (active); in experiment [4], 30.6 µM (active); in experiment [5], 48.5 µM (active) and 54.5 µM (active); in experiment [6], 9.68 µM (active) and 13.7 µM (active). Moreover, the molecule was classed as inactive in experiment [7], in experiment [9], in [13] and in experiment [19]. The Potency entry in experiment [8], in experiment [18], in [10], in experiment [11], in experiment [12] and in experiment [14] was “inactive” each time. The Potency result in [15] and in experiment [20] was “inactive” in each case.

On to `CC(=O)OCCOCCOCCOC(C)=O`, for which the Potency result in experiment [1], in experiment [2], in [3], in [4], in experiment [5] and in experiment [6] was “inactive” in each case. Also, the Potency result in experiment [8], in [18], in [10], in experiment [11], in experiment [12] and in [15] was “inactive” each time. In experiment [20], the Potency result is “inactive”. The molecule was classed as inactive in experiment [7] and in experiment [13].

Turning to `Cc1occc(=O)c1OC(=O)C(C)C`, the Potency result in [1], in experiment [2], in [3], in [4], in [5] and in experiment [6] was “inactive” throughout. The Potency result in experiment [8], in [18], in [10], in experiment [11], in experiment [12] and in experiment [14] was “inactive” in each case. Further, the Potency result in [15], in experiment [20], in experiment [16] and in experiment [17] was “inactive” throughout. Also, the result in experiment [7], in experiment [13] and in [19] was inactive.

`Nc1nc2ccccc2[nH]1`: the Potency result in experiment [1], in experiment [2], in experiment [3], in [4], in experiment [5] and in experiment [6] was “inactive” in each case. In addition, the Potency entry in [8], in [10], in experiment [11], in experiment [12], in experiment [14] and in [15] was “inactive” throughout. Besides, the Potency result in experiment [20], in [16] and in experiment [17] was “inactive” each time. Besides, the molecule was called inactive in [7], in experiment [13] and in [19].

As to `C/C=C/c1ccc(OCC)c(O)c1`, the Potency entry in experiment [1], in [2], in experiment [3], in [4], in [5] and in [8] was “inactive” in each case. In addition, the Potency entry in experiment [18], in experiment [10], in experiment [11], in experiment [12], in experiment [15] and in experiment [16] was “inactive” each time. The Potency entry in experiment [17] was “inactive”. The Potency in experiment [6] was 48.6 µM (active). The result in experiment [7], in experiment [9], in experiment [13] and in experiment [19] was inactive.

Consider `OCC(CO)N[C@H]1C[C@](O)(CO)[C@@H](O)[C@H](O)[C@H]1O`, for which the Potency entry in experiment [1], in [2], in [3], in [4], in [5] and in [6] was “inactive” throughout. In addition, the Potency entry in experiment [8], in experiment [18], in experiment [10], in experiment [11], in [12] and in [14] was “inactive” in each case. The Potency entry in experiment [15], in experiment [20], in [16] and in experiment [17] was “inactive” in each case. For the same molecule, the molecule was called inactive in experiment [7], in experiment [13] and in experiment [19].
